Measurements: PubChem BioAssay (NCI)
This is part of a sample that, as a whole, favours compounds with a hit. Of some 83,000 tested, about 20% had one in any assay.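 For each line, cells grew in 96-well plates with the test compound present at a single concentration for 48 hours.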 Active and inactive are the calls of the source. Rule for the calls: active = growth percent below 10; inactive = the rest.

Tested on: CAKI-1 renal
Assay: NCI-60 one-dose screen, 48 h (100 = growth as untreated, 0 = no growth, -100 = all killed)
Conditions: 10 µM

| Structure (SMILES) | growth |
| --- | --- |
| N#Cc1c(NC(=O)c2ccc(C(O)(C(F)(F)F)C(F)(F)F)cc2)sc2c1CCC(=O)C2 | -68.9% (active) |
| Cn1cc(-c2cc(N)n3nc(-c4c[nH]c5ccc(Br)cc45)cc3n2)c2cc(Br)cnc21 | -69.1% (active) |
| COc1cc2c(cc1OC)CN(CCCCOc1cc(O)c3c(=O)cc(-c4ccccc4)oc3c1)CC2 | 56.9% (inactive) |
| N#Cc1c(NC(=O)c2ccc(C(F)(F)F)cc2C(F)(F)F)sc2c1CCC(=O)C2 | -67.6% (active) |
| O=C1Nc2ccc(Cl)cc2/C1=C/c1cccc(OCc2ccccc2)c1 | 34.6% (inactive) |
| O=c1cc(-c2ccccc2)oc2cc(OCCCCNCc3ccccc3)cc(O)c12 | 25.7% (inactive) |
| CC1=N/C(=C\c2ccc(N(C)C)cc2)C(=O)N1CCc1ccc(S(N)(=O)=O)cc1 | 88.3% (inactive) |
| CC(=O)OC[C@@]1(C)C2CC[C@]3(C)C(CC=C4C5CC(C)(C)CC[C@]5(C(=O)Nc5ccccc5)CC[C@]43C)[C@@]2(C)C[C@@H](OC(C)=O)[C@@H]1OC(C)=O (stereo partly specified) | 37.2% (inactive) |
| Cc1ccc(-c2cc(-c3cc4ccccc4nc3Cl)[nH]c(=S)n2)cc1 | 61.5% (inactive) |
| O=c1cc(-c2ccccc2)oc2cc(OCCCNCc3ccccc3)cc(O)c12 | -24% (active) |
| COc1ccc(C(=O)Nc2sc3c(c2C#N)CCC(=O)C3)cc1C(F)(F)F | -28.1% (active) |
| Cc1cc(C)cc(Oc2cccc(-c3c(C)nnn3C3CCN(CCN(C)C)CC3)n2)c1 | 7.83% (active) |
| Nc1nnc(-c2c[nH]c3ccc(F)cc23)c(-c2c[nH]c3ncccc23)n1 | 33.9% (inactive) |
| O=C1Nc2cc(Cl)ccc2/C1=C/c1cccc(OCc2ccc(Br)cc2F)c1 | 26.9% (inactive) |
| Nc1nc(-c2ccccc2)cc(-c2cc3ccccc3nc2Cl)n1 | 80.1% (inactive) |
| Cc1cc(C(F)(F)F)ccc1C(=O)Nc1sc2c(c1C#N)CCC(=O)C2 | -50.8% (active) |
| O=C(CSc1nnc(-c2ccc3nc(-c4ccccc4)[nH]c3c2)o1)Nc1ccc(Br)cc1 | 76.2% (inactive) |
| COc1ccc2nc(Cl)c(-c3cc(-c4ccccc4)nc(N)n3)cc2c1 | 60.4% (inactive) |
| O=C(CNc1nc(-c2ccccc2)cs1)Nc1ccc(Cl)cc1[N+](=O)[O-] | 2.07% (active) |

| Structure (SMILES) | growth |
| --- | --- |
| C/C(=C\CSc1ccccc1C(=O)O)CCCC(C)CCCC(C)CCCC(C)C (stereo unspecified) | 45.1% (inactive) |
| COc1ccc2[nH]c(=O)c(CSc3cccc(N)c3)cc2c1 | 40.5% (inactive) |
| Cn1cc(-c2cc(N)n3nc(-c4c[nH]c5ccc(Br)cc45)cc3n2)c2cccnc21 | -60.7% (active) |
| N#Cc1c(NC(=O)c2ccc(C(F)(F)F)c(Cl)c2)sc2c1CCC(=O)C2 | -72% (active) |
| COc1ccc(OC)c(/C=N/NC(=O)c2ccc3nc(-c4ccc(Cl)cc4)[nH]c3c2)c1 | 61.6% (inactive) |
| CC(=O)NNc1ccc2nnc(-c3ccc(Br)cc3)n2n1 | 90.3% (inactive) |
| COc1cc(OC(F)(F)F)ccc1C(=O)Nc1sc2c(c1C#N)CCC(=O)C2 | 71.6% (inactive) |
| Cc1nc2c(cnn2-c2ccccc2)c(=O)n1-c1ccc(NC(=O)c2ccc(F)cc2)cc1 | 65.7% (inactive) |
| COc1cccc(/C=N/NC(=O)c2ccc3nc(-c4ccc(Cl)cc4)[nH]c3c2)c1O | -66.1% (active) |
| Cc1cccc2cc(-c3cc(-c4ccccc4)nc(=S)[nH]3)c(Cl)nc12 | 76.2% (inactive) |
| Cc1cc2nc3c4ccccc4n(CCO)c3nc2cc1C | 55.4% (inactive) |
| OCc1[nH]nc2cc(Nc3ncc4ccc(Br)c(OC5CCC(O)CC5)c4n3)ccc12 (stereo unspecified) | -17.2% (active) |
| COc1cccc(/C=C2\N=C(C)N(CCc3ccc(S(N)(=O)=O)cc3)C2=O)c1 | 78.8% (inactive) |
| C=C1CCC2C3(C)COC(c4cc(F)cc(F)c4)OC3CCC2(C)C1C/C=C1/C(=O)OCC1O (stereo unspecified) | -73.2% (active) |
| CN(C(=O)c1ccc(C(F)(F)F)cc1C(F)(F)F)c1sc2c(c1C#N)CCC(=O)C2 | 61.3% (inactive) |
| N#Cc1c(NC(=O)c2cccc(C(F)(F)F)c2)sc2c1CCC(O)=C2 | 44.5% (inactive) |
| COc1cc(/C=N/NC(=O)c2ccc3nc(-c4ccc(Cl)cc4)[nH]c3c2)cc(OC)c1OC | 2.87% (active) |
| N#Cc1c(NC(=O)c2ccc(C(F)(F)F)cc2)sc2c1CCC(O)=C2 | 31.9% (inactive) |
| O=C1Nc2ccc(F)cc2/C1=C/c1cccc(OCc2ccccc2)c1 | 25.9% (inactive) |

Tested on: A498 renal
Assay: as above
Conditions: 10 µM

| Structure (SMILES) | growth |
| --- | --- |
| N#Cc1c(NC(=O)c2ccc(C(O)(C(F)(F)F)C(F)(F)F)cc2)sc2c1CCC(=O)C2 | 13.6% (inactive) |
| Cn1cc(-c2cc(N)n3nc(-c4c[nH]c5ccc(Br)cc45)cc3n2)c2cc(Br)cnc21 | -86.5% (active) |
| COc1cc2c(cc1OC)CN(CCCCOc1cc(O)c3c(=O)cc(-c4ccccc4)oc3c1)CC2 | 127% (inactive) |
| N#Cc1c(NC(=O)c2ccc(C(F)(F)F)cc2C(F)(F)F)sc2c1CCC(=O)C2 | 28.6% (inactive) |
| O=C1Nc2ccc(Cl)cc2/C1=C/c1cccc(OCc2ccccc2)c1 | 84.2% (inactive) |
| O=c1cc(-c2ccccc2)oc2cc(OCCCCNCc3ccccc3)cc(O)c12 | 37.6% (inactive) |
| CC1=N/C(=C\c2ccc(N(C)C)cc2)C(=O)N1CCc1ccc(S(N)(=O)=O)cc1 | 102% (inactive) |
| CC(=O)OC[C@@]1(C)C2CC[C@]3(C)C(CC=C4C5CC(C)(C)CC[C@]5(C(=O)Nc5ccccc5)CC[C@]43C)[C@@]2(C)C[C@@H](OC(C)=O)[C@@H]1OC(C)=O (stereo partly specified) | 64.6% (inactive) |
| Cc1ccc(-c2cc(-c3cc4ccccc4nc3Cl)[nH]c(=S)n2)cc1 | 79.5% (inactive) |
| O=c1cc(-c2ccccc2)oc2cc(OCCCNCc3ccccc3)cc(O)c12 | -14.5% (active) |
| COc1ccc(C(=O)Nc2sc3c(c2C#N)CCC(=O)C3)cc1C(F)(F)F | 63.3% (inactive) |
| Cc1cc(C)cc(Oc2cccc(-c3c(C)nnn3C3CCN(CCN(C)C)CC3)n2)c1 | 56.4% (inactive) |
| Nc1nnc(-c2c[nH]c3ccc(F)cc23)c(-c2c[nH]c3ncccc23)n1 | 104% (inactive) |
| O=C1Nc2cc(Cl)ccc2/C1=C/c1cccc(OCc2ccc(Br)cc2F)c1 | 60% (inactive) |
| Nc1nc(-c2ccccc2)cc(-c2cc3ccccc3nc2Cl)n1 | 108% (inactive) |
| Cc1cc(C(F)(F)F)ccc1C(=O)Nc1sc2c(c1C#N)CCC(=O)C2 | 85.2% (inactive) |
| O=C(CSc1nnc(-c2ccc3nc(-c4ccccc4)[nH]c3c2)o1)Nc1ccc(Br)cc1 | 101% (inactive) |
| COc1ccc2nc(Cl)c(-c3cc(-c4ccccc4)nc(N)n3)cc2c1 | 84.8% (inactive) |
| O=C(CNc1nc(-c2ccccc2)cs1)Nc1ccc(Cl)cc1[N+](=O)[O-] | 14.8% (inactive) |

| Structure (SMILES) | growth |
| --- | --- |
| C/C(=C\CSc1ccccc1C(=O)O)CCCC(C)CCCC(C)CCCC(C)C (stereo unspecified) | 97.4% (inactive) |
| COc1ccc2[nH]c(=O)c(CSc3cccc(N)c3)cc2c1 | 72.6% (inactive) |
| Cn1cc(-c2cc(N)n3nc(-c4c[nH]c5ccc(Br)cc45)cc3n2)c2cccnc21 | -85.9% (active) |
| N#Cc1c(NC(=O)c2ccc(C(F)(F)F)c(Cl)c2)sc2c1CCC(=O)C2 | 74.1% (inactive) |
| COc1ccc(OC)c(/C=N/NC(=O)c2ccc3nc(-c4ccc(Cl)cc4)[nH]c3c2)c1 | 43.8% (inactive) |
| CC(=O)NNc1ccc2nnc(-c3ccc(Br)cc3)n2n1 | 83.4% (inactive) |
| COc1cc(OC(F)(F)F)ccc1C(=O)Nc1sc2c(c1C#N)CCC(=O)C2 | 137% (inactive) |
| Cc1nc2c(cnn2-c2ccccc2)c(=O)n1-c1ccc(NC(=O)c2ccc(F)cc2)cc1 | 86.8% (inactive) |
| COc1cccc(/C=N/NC(=O)c2ccc3nc(-c4ccc(Cl)cc4)[nH]c3c2)c1O | -69.1% (active) |
| Cc1cccc2cc(-c3cc(-c4ccccc4)nc(=S)[nH]3)c(Cl)nc12 | 99% (inactive) |
| Cc1cc2nc3c4ccccc4n(CCO)c3nc2cc1C | 61.6% (inactive) |
| OCc1[nH]nc2cc(Nc3ncc4ccc(Br)c(OC5CCC(O)CC5)c4n3)ccc12 (stereo unspecified) | -26.7% (active) |
| COc1cccc(/C=C2\N=C(C)N(CCc3ccc(S(N)(=O)=O)cc3)C2=O)c1 | 101% (inactive) |
| C=C1CCC2C3(C)COC(c4cc(F)cc(F)c4)OC3CCC2(C)C1C/C=C1/C(=O)OCC1O (stereo unspecified) | 106% (inactive) |
| CN(C(=O)c1ccc(C(F)(F)F)cc1C(F)(F)F)c1sc2c(c1C#N)CCC(=O)C2 | 125% (inactive) |
| N#Cc1c(NC(=O)c2cccc(C(F)(F)F)c2)sc2c1CCC(O)=C2 | 69% (inactive) |
| COc1cc(/C=N/NC(=O)c2ccc3nc(-c4ccc(Cl)cc4)[nH]c3c2)cc(OC)c1OC | -31.1% (active) |
| N#Cc1c(NC(=O)c2ccc(C(F)(F)F)cc2)sc2c1CCC(O)=C2 | 74.2% (inactive) |
| O=C1Nc2ccc(F)cc2/C1=C/c1cccc(OCc2ccccc2)c1 | 80.2% (inactive) |
